From the supplement of paper PMC12669032 come the findings set out here.

Holding throughout (assay): growth AUC relative to DMSO control (median of replicates) (fraction); higher = more growth (less inhibition), active = hit call of the paper
Conditions in all cases: 20 µM; 24 h

One assay relates to Coprococcus comes. Put shortly:
(§1)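 Each value is the median of three biological replicates, grown on separate days, of a gut bacterial monoculture incubated anaerobically at 37 °C in mGAM with 20 µM compound (1% DMSO). Cultures started at OD600 0.05 and were read at OD600 hourly for 24 h, with the minimum OD set to 0. Area under the growth curve was normalised to the plate median of solvent-only wells, or to row and column medians on the industrial chemical plate.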

The test system of another assay is Escherichia coli ED1a. In outline: as §1
For another assay, the system named is Escherichia coli IAI1. In outline: as §1
The subject of a further assay is Eubacterium rectale. Put shortly:
as §1

In assay [1] the test system is Fusobacterium nucleatum subsp. animalis. Put shortly: as §1
A further assay deals with Lactobacillus gasseri. In outline: as §1
The subject of a further assay is Lactobacillus paracasei. Put shortly:
as §1

The next assay relates to Odoribacter splanchnicus. Put shortly:
as §1

In assay [2] the test system is Parabacteroides distasonis. Put shortly: as §1
In the next assay the test system is Parabacteroides merdae. Put shortly: as §1
In a further assay the test system is Roseburia intestinalis. Put shortly:
as §1

The subject of the next assay is Streptococcus salivarius. In outline: as §1

Each structure is given as a SMILES string. Unmarked numbers belong to inactive results.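 Rule for the calls: active = AUC reduced over 20% with Padj below 0.05 in at least 2 of 3 replicates; inactive = otherwise.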

In the case of `CCC([O-])=C1C(=O)CC(C(=O)[O-])CC1=O.[Ca+2]` (centres undefined), the “growth AUC” value with Coprococcus comes was 0.957; in the assay with Escherichia coli ED1a, 1; with Escherichia coli IAI1, 0.972; in the assay with Eubacterium rectale, 1.13; in assay [1], 1.11; in the assay with Lactobacillus gasseri, 1.06. The “growth AUC” value is 0.91 in the assay on Lactobacillus paracasei; 0.976 in the assay with Odoribacter splanchnicus; 0.993 in [2]; 0.996 in the assay with Parabacteroides merdae; 1.12 in the assay on Roseburia intestinalis; 0.917 in the assay on Streptococcus salivarius.
On to `CCCCCCC(C)OC(=O)COc1nc(F)c(Cl)c(N)c1Cl` (centres undefined), for which the “growth AUC” value in the assay with Coprococcus comes is 0.928; in the assay on Escherichia coli ED1a it was 1; in the assay with Escherichia coli IAI1, 1.01; in the assay with Eubacterium rectale, 0.875; in assay [1] it was 0.935; with Lactobacillus gasseri it was 0.967. In addition, the “growth AUC” value in the assay with Lactobacillus paracasei was 0.942; with Odoribacter splanchnicus, 1.04; in assay [2], 0.919; with Parabacteroides merdae, 0.891; in the assay with Roseburia intestinalis it was 0.967; with Streptococcus salivarius, 0.966.
As to `CNC(=O)Sc1ccc(OS(C)(=O)=O)cc1`, the “growth AUC” value in the assay with Coprococcus comes was 1.02; in the assay on Escherichia coli ED1a, 1.01; in the assay with Escherichia coli IAI1, 1.02; with Eubacterium rectale it was 1.54; in [1], 1.09; in the assay on Lactobacillus gasseri, 0.933. Moreover, the “growth AUC” value was 0.953 in the assay with Lactobacillus paracasei; 0.864 in the assay with Odoribacter splanchnicus; 0.817 in assay [2]; 0.938 in the assay with Parabacteroides merdae; 0.992 in the assay on Roseburia intestinalis; 0.937 with Streptococcus salivarius.
Turning to `CCCNCCOc1c(Cl)cc(Cl)cc1Cl`, the “growth AUC” value with Coprococcus comes was 0.927; with Escherichia coli ED1a, 0.944; with Escherichia coli IAI1, 0.953; in the assay on Eubacterium rectale, 0.924; in assay [1], 0.918; in the assay with Lactobacillus gasseri, 0.953. In addition, the “growth AUC” value in the assay with Lactobacillus paracasei was 0.966; in the assay with Odoribacter splanchnicus, 0.999; in [2], 0.972; with Parabacteroides merdae, 0.997; in the assay on Roseburia intestinalis it was 0.946; in the assay with Streptococcus salivarius, 0.964.
Turning to `O=C(O)COc1ccc(Cl)cc1CO`, the “growth AUC” value in the assay on Coprococcus comes is 0.999; with Escherichia coli ED1a, 0.964; in the assay with Escherichia coli IAI1, 1.01; in the assay with Eubacterium rectale, 1.05; in [1], 0.931; in the assay with Lactobacillus gasseri it was 0.852. Moreover, the “growth AUC” value with Lactobacillus paracasei was 0.993; in the assay on Odoribacter splanchnicus it was 0.96; in [2], 0.91; with Parabacteroides merdae it was 0.978; in the assay on Roseburia intestinalis it was 0.945; in the assay with Streptococcus salivarius, 0.932.
As to `CC(C)CCCCCCc1ccc(O)cc1`, the “growth AUC” value with Coprococcus comes is 1.01; with Escherichia coli ED1a, 1.02; in the assay on Escherichia coli IAI1 it was 1.01; with Eubacterium rectale, 0.879; in assay [1] it was 1.16; in the assay on Lactobacillus gasseri, 0.948. In addition, the “growth AUC” value in the assay on Lactobacillus paracasei is 1.03; with Odoribacter splanchnicus, 1.05; in assay [2] it was 1.02; in the assay on Parabacteroides merdae, 0.968; in the assay with Roseburia intestinalis, 0.958; in the assay with Streptococcus salivarius it was 0.965.
With `Nc1ccc(O)cc1`, the “growth AUC” value in the assay on Coprococcus comes was 1.01; in the assay with Escherichia coli ED1a, 1.06; in the assay with Escherichia coli IAI1, 1.01; in the assay with Eubacterium rectale, 1.12; in assay [1], 1.12; in the assay on Lactobacillus gasseri it was 1.08. The “growth AUC” value in the assay on Lactobacillus paracasei is 1.08; in the assay on Odoribacter splanchnicus, 1.05; in [2] it was 0.954; in the assay with Parabacteroides merdae, 1.04; in the assay with Roseburia intestinalis it was 1.01; with Streptococcus salivarius it was 0.947.
As for `COC(=O)CSc1cc(N=c2sc(=O)n3n2CCCC3)c(F)cc1Cl`, the “growth AUC” value is 0.999 in the assay on Coprococcus comes; 1.02 with Escherichia coli ED1a; 0.963 in the assay with Escherichia coli IAI1; 1.12 in the assay on Eubacterium rectale; 1.03 in assay [1]; 0.862 with Lactobacillus gasseri. The “growth AUC” value is 0.974 with Lactobacillus paracasei; 1.01 in the assay with Odoribacter splanchnicus; 0.796 in assay [2]; 0.967 in the assay on Parabacteroides merdae; 0.971 in the assay with Roseburia intestinalis; 0.946 with Streptococcus salivarius.
For the molecule `C/C=C/C(=O)Oc1c(C(C)CCCCCC)cc([N+](=O)[O-])cc1[N+](=O)[O-]` (mixture of isomers), the “growth AUC” value with Coprococcus comes was 0.509; in the assay on Escherichia coli ED1a, 0.976; in the assay on Escherichia coli IAI1, 0.985; in the assay on Eubacterium rectale it was 0.665 (active); in [1] it was 0.94; in the assay with Lactobacillus gasseri, 0.273 (active). Also, the “growth AUC” value in the assay with Lactobacillus paracasei is 0.41 (active); with Odoribacter splanchnicus, 0.679; in assay [2] it was 0.288 (active); with Parabacteroides merdae it was 0.00823 (active); with Roseburia intestinalis, 0.809; with Streptococcus salivarius, 0.301 (active).
For `COC(=O)C(C)Oc1ccc(Cl)cc1C` (centres undefined), the “growth AUC” value with Coprococcus comes was 1.04; in the assay with Escherichia coli ED1a it was 0.991; with Escherichia coli IAI1 it was 1; in the assay on Eubacterium rectale, 0.997; in assay [1], 1.03; with Lactobacillus gasseri, 1.06. The “growth AUC” value in the assay on Lactobacillus paracasei is 1.01; in the assay on Odoribacter splanchnicus, 1.02; in assay [2], 1.02; in the assay on Parabacteroides merdae, 1.05; in the assay with Roseburia intestinalis, 1.04; with Streptococcus salivarius it was 0.988.
`CCSC(=O)N(CC(C)C)CC(C)C`: the “growth AUC” value with Coprococcus comes was 1.02; in the assay on Escherichia coli ED1a, 1.02; in the assay with Escherichia coli IAI1, 1.02; in the assay with Eubacterium rectale it was 0.903; in assay [1], 1.03; with Lactobacillus gasseri, 1.22. Further, the “growth AUC” value was 0.942 in the assay with Lactobacillus paracasei; 0.985 with Odoribacter splanchnicus; 0.993 in assay [2]; 0.987 with Parabacteroides merdae; 1.01 with Roseburia intestinalis; 0.997 with Streptococcus salivarius.
`CCCOC(=O)NCCCN(C)C`: the “growth AUC” value with Coprococcus comes was 0.979; in the assay with Escherichia coli ED1a it was 1.02; with Escherichia coli IAI1 it was 0.979; with Eubacterium rectale, 0.952; in assay [1] it was 0.984; in the assay on Lactobacillus gasseri, 0.951. Also, the “growth AUC” value in the assay with Lactobacillus paracasei is 1.04; in the assay with Odoribacter splanchnicus it was 1.01; in assay [2] it was 0.989; in the assay with Parabacteroides merdae, 0.977; with Roseburia intestinalis, 1.02; in the assay with Streptococcus salivarius it was 0.967.
